Reference: PMC12136788
Over roughly 5,800 sequences, “enrichment r” has its median near 0.68; the highest 2% begin near 11. The entries come from a sample that favours the highest values as a whole.

T1: UNK ZnF1-6 (called full-length) (human, UniProt Q9C0B0 30-357)
T1 sequence: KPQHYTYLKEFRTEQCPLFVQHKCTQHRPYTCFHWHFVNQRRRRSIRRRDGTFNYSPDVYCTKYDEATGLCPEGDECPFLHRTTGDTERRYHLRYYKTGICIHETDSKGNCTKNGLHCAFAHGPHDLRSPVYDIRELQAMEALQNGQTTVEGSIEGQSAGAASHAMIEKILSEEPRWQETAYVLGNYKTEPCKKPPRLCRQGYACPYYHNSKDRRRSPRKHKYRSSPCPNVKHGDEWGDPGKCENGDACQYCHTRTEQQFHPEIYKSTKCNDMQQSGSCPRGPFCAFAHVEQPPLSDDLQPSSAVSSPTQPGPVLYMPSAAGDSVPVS

B1: chr10:75150949:75151073:+|CDS|ENSG00000156671|unk|FALSE|unique (ssRNA)
RNA: GGGAGUUCUACAGUCCGACGAUCUGUUCGAAGAUUGGACCCAGAAUACUGGAAGACUAUACUGAGUUGUAUAUAUGUUUUUAUAGUAUUUGGAUUUACAUCUUUCAUUAUGGUUAUAGUCCAUGAGCGAGUGCCUGACAUGCACAACAGAGGAUUGAGCAUCA
B2: ENSG00000107863:be:win_4151|CDS|ENSG00000107863|bound_else_gene|NA|bound_elsewhere_windowed (ssRNA)
RNA: GGGAGUUCUACAGUCCGACGAUCAUUCAGCUACUAGUGACUCAACAAAAUCUAAGGGUUCUUGGGGAUCUGGAAAGGAUCAGUAUAGCAGGGAACUGCUUGUGUCCUCCAUCUUUGCAGCUGCUAGUCGCAAGAGGAAGAAGCCAACAGAGGAUUGAGCAUCA
B3: chr2:224001733:224001845:-|CDS|ENSG00000135919|unk|total|mutant (ssRNA)
RNA: GGGAGUUCUACAGUCCGACGAUCGGCCUCUGUGACGCUGCCUUCCAUCUGCUCCCACUUCAAUCCUCUGUCUCUCGAGGAACCCGGCUCCAACACGGGGAUCCAGGUUUUCAAUCAGAUUGUGAAGUCGAGGCCUCAUGACAACAACAGAGGAUUGAGCAUCA
B4: chr12:122341087:122341188:-|CDS|ENSG00000130779|unk|FALSE|bound_elsewhere (ssRNA)
RNA: GGGAGUUCUACAGUCCGACGAUCAGAAUUUGCUGAACUAAAAACACAAAUAGAGAAAAUGAGACUAGAUUACCAACACGAAAUAGAAAAUUUGCAGAAUCAACAAGACUCUGAACGGGCUGCCCAUGCUAAAGAGAUGGAAGCCAACAGAGGAUUGAGCAUCA
B5: chr10:62806226:62806343:+|3pUTR|ENSG00000181915|unk|FALSE|unique (ssRNA)
RNA: GGGAGUUCUACAGUCCGACGAUCCUACCCCUUAGUUAAAUAGGGUUUAUUUUCCACUCAUGCCCUUAUGCCUUUUUUUCUUAUAGUUUUUUAACUUAUUGACUGUGCAUGACCCAGUGGUUUGAAUUGUUUUUAGUUCAAGUCCAACAGAGGAUUGAGCAUCA
B6: chr3:68976711:68977116:-|CDS|ENSG00000163378|control|control|control (ssRNA)
RNA: GGGAGUUCUACAGUCCGACGAUCCUUUUUAGGAAUACCAAAGUUUUCAACUUUUUCAGCUUUAGAAUUUGUAAAUAUUUUUGUAGAAUAUCAUAUGACUGUAAUUCCAGAGUGUUCCAACUUGUUUAUGAUAUAUUUGGGUAACAACAGAGGAUUGAGCAUCA
B7: chr7:107202531:107202632:-|3pUTR|ENSG00000164597|msi1|total|mutant (ssRNA)
RNA: GGGAGUUCUACAGUCCGACGAUCUAUUCUGAGAACUCAUAAAUAAAAUUCAGCCAAGAUUAAUCAAUCAAUCAAUCAAUCAGCCGACGUCAGAGAUAAGCAACUUUUUUUUCCAUUUAUUUGAAAUAAUAUACAAGAAUACCGCAACAGAGGAUUGAGCAUCA
B8: chr20:13714314:13714426:-|3pUTR|ENSG00000089048|unk|FALSE|unique (ssRNA)
RNA: GGGAGUUCUACAGUCCGACGAUCUUUUUCUAGCCAUAAAGGAUGGAAGUCAAGAACUUUUUGUUGUUUAGUCAUGUUAAGUAUAGUUUAUGAAAUUAACUUGUAAAUAAAAGUGUAAAAUAUUUUCAUUAUUUUGUAUAGCACCAACAGAGGAUUGAGCAUCA
B9: chr8:58582127:58582250:+|3pUTR|ENSG00000137575|unk|FALSE|bound_elsewhere (ssRNA)
RNA: GGGAGUUCUACAGUCCGACGAUCUUCAUAUUACUUUAGUUCUAUAGCAUACUUGCAUCUUUAACAUGCUAUCAUAGUACAUUUAGAAUGAUUGCCUUUGAUUUUUUUUUUAAAUUCUGUGUGUGUGUGUGUAAAAUGCCAAUUCAACAGAGGAUUGAGCAUCA
B10: chr10:11920118:11920232:-|3pUTR|ENSG00000151461|unk|FALSE|unique (ssRNA)
RNA: GGGAGUUCUACAGUCCGACGAUCGUAGUAUAUUUAGUCGGAGAGCACAUCUGUAUGCGACAACUUGAUUACAUCUUUUUUUCUAGCUAUUUUGCAUUUUUUCUUUUACCAUGUUUCAGUUUCUGCAUGUAGAUUUAAAUAAAACAACAGAGGAUUGAGCAUCA
B11: chr13:52036708:52036809:-|3pUTR|ENSG00000197168|unk|FALSE|unique (ssRNA)
RNA: GGGAGUUCUACAGUCCGACGAUCGUAGAACUUUUGAAUAUAGCCAUUAAUAUUUUUACUUUAAAGUUUCUAUUAAGAAAUCUUAGGCCGGGCAGUCUCAUCACUUUGGGAGGCCAAGGCAGGCAGAUCAUGAGGUCAGGAGUUCAACAGAGGAUUGAGCAUCA
B12: chr6:152987361:152990084:-|three_prime_utr|ENSG00000112031|control|control|control (ssRNA)
RNA: GGGAGUUCUACAGUCCGACGAUCAGAUUAUCUACUGGAUGAACUUGUACAGUCAUUGAAGGAAUACGCCGAUUAUGAAUCUUUAGUAGAAAUUAUUUCCCAAAAAGUUUAAGUUGAUUUGUUAUUUAUAGACUUUCGUAGCUUCAACAGAGGAUUGAGCAUCA
B13: chr12:39553730:39553837:-|3pUTR|ENSG00000173208|unk|FALSE|unique (ssRNA)
RNA: GGGAGUUCUACAGUCCGACGAUCGAAGUAUGUUAAGCUAAGCACAGAGAAAAAAAGGCAGCAAGACAUGUUUUAUAAGAUUUUAGCAUUAAGGAAGUAUAUGAUCUGACUUUUCAGAAGAAAAUAAACAAAUGCAUUAUGUAACAACAGAGGAUUGAGCAUCA
B14: chr21:14371318:14371404:-|3pUTR|ENSG00000155304|msi1_unk|FALSE|overlapping (ssRNA)
RNA: GGGAGUUCUACAGUCCGACGAUCUAUGAAUAACAAUCUGAAGUCUUUUCAUAAAAAAAAUUAAUAAACUUUAGUUGUACAUUUAGCCAGUGUUAUUUGAAGUAUGUAACUUUUAAAAUAUUAAGUGUCUUGUAUGAUUAGAAUCAACAGAGGAUUGAGCAUCA
B15: ENSG00000070961:be:win_5751|3pUTR|ENSG00000070961|bound_else_gene|NA|bound_elsewhere_windowed (ssRNA)
RNA: GGGAGUUCUACAGUCCGACGAUCCUAAAAAUUGACCCUAUCAACUGGAGAGCCCACAAGGCAUAGGGAAUAGAGAAAAGGGAAAUGUUUUCAGUUUUCUUUUUUAUUUUGGUUAUGCUUAAAUAUGAAUGUAAUUACCAAAAGCAACAGAGGAUUGAGCAUCA

Target: T1, UNK ZnF1-6 (called full-length)
Test: nsRBNS (natural sequence RNA bind-n-seq); RBNS binding buffer (assumed for nsRBNS): 25 mM Tris pH 7.5, 150 mM KCl, 3 mM MgCl2, 0.01% Triton X-100, 500 ug/ml BSA, 20 U/ml SUPERase-In, 4 C; UNK is unkempt and MSI1 is Musashi-1; names of the RNAs are library labels; protein concentration not given here; high values mean tight binding

Row | Binder | binding signal [enrichment R]
1 | B1 | 0.389
2 | B2 | 0.489
3 | B3 | 0.666
4 | B4 | 8.87
5 | B5 | 15.8
6 | B6 | 9.89
7 | B7 | 1.94
8 | B8 | 62.3
9 | B9 | 5
10 | B10 | 21.9
11 | B11 | 21
12 | B12 | 1.84
13 | B13 | 0.997
14 | B14 | 1.48
15 | B15 | 0.412
